# Measurements as given in PubChem BioAssay (EPA / NIEHS).
# Where “and” joins values, the source holds several entries; their conditions need not be identical. Identical values can stand only once. Calls of active or inactive are those of the source. How the source made its calls: active means hit-call score of the fitted dose curve at least 0.9, where 1 is the maximum; inactive means score below 0.9.
# Read-out: Urokinase-type plasminogen activator receptor (uPAR), PLAUR (gene 5329)
# Assay: BSK_4H_uPAR: BioMAP Diversity Plus: 4H Assay for Urokinase-type plasminogen activator receptor (uPAR) Biomarker Activity (AID 2283030)
# Conditions: primary human endothelial cells (HUVEC); actives raise or lower the signal
# In short: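 Human umbilical vein endothelial cells in the 4H system, 24 h after chemical dosing. Cell-surface uPAR measured by ELISA, fitted in both directions versus DMSO; cytotoxicity checked by SRB total protein in parallel cultures.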
Structure (SMILES),outcome,AC50
O=C(Oc1ccccc1)c1ccccc1C(=O)Oc1ccccc1,inactive,–
Oc1ccc(/C=C/c2cc(O)cc(O)c2)cc1,–,1.24 µM (active)
CCCCCCCO,inactive,–
C=CC(=O)OCC(C)OCC(C)OCC(C)OC(=O)C=C (stereo not drawn),–,31.1 µM (active)

# Read-out: Vascular endothelial growth factor receptor 2 (Homo sapiens) (UniProt P35968)
# Assay: BSK_4H_VEGFRII: BioMAP Diversity Plus: 4H Assay for Vascular endothelial growth factor receptor 2 (VEGFR2) Biomarker Activity (AID 2283031);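 on AC50: cell-surface VEGFR2 protein level quantified by ELISA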
# Conditions: primary human endothelial cells (HUVEC); actives raise or lower the signal
# In short: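 Primary human umbilical vein endothelial cells (4H system), 24 h exposure; cell-surface VEGFR2 measured by ELISA. Bidirectional fitting versus DMSO; cytotoxicity checked in parallel by SRB total-protein staining.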
Structure (SMILES),outcome,AC50
COc1ccc(C(=O)c2ccccc2)c(O)c1,inactive,–
CC(C)CCCCCOC(=O)CS,inactive,–
Nc1ccc(C(=O)O)cc1,inactive,–
CC(Cl)COP(=O)(OCC(C)Cl)OCC(C)Cl (stereo not drawn),inactive,–
CCc1cccc(C)c1N(C(=O)CS(=O)(=O)O)C(C)COC (stereo not drawn),inactive,–
CCCCCCCCC(CO)CCCCCC (stereo not drawn),inactive,–
CC1=CC=C(C(C)C)CC1,inactive,–
C=CC(=O)OCCCCCCCC(C)C,inactive,–
Fc1ccc(Br)cc1,inactive,–
CCCCCCCCCCCC(C)=O,inactive,–
C=CC(=O)NCOCCCC,inactive,–
CC(C)[N+](C)(CCOC(=O)C1c2ccccc2Oc2ccccc21)C(C)C,inactive,–
Oc1c(Cl)cc(Cl)c(Cl)c1Cl,inactive,–
C=C(C)C(=O)OCCCCCCCCCCCC,inactive,–
Clc1cc(Cl)c(Cl)c(Cl)c1Cl,inactive,–
CCOC(=O)/C=C\C(=O)OCC,inactive,–
CC(C)C(=O)OCCc1ccccc1,inactive,–
CCOC(=O)C1=NN(c2ccc(Cl)cc2Cl)C(C)(C(=O)OCC)C1 (stereo not drawn),inactive,–
C=CCCCCCCCCC=O,inactive,–
Nc1nc(N)nc(-c2ccccc2)n1,inactive,–
c1ccc(Nc2cccc3ccccc23)cc1,–,33.2 µM (active) and 32.2 µM (active)
CCCCCCOC(=O)CCCCC(=O)OCCCCCC,inactive,–
COC(OC)(C(=O)c1ccccc1)c1ccccc1,inactive,–
Cc1c(O)cccc1O,inactive,–
CC/C=C\C/C=C\C/C=C\CCCCCCCC(=O)OC,inactive,–
CC(c1cc(C(C)(C)C)cc(C(C)(C)C)c1O)c1cc(C(C)(C)C)cc(C(C)(C)C)c1O,inactive,–
O=C(Oc1ccccc1)c1ccccc1C(=O)Oc1ccccc1,inactive,–
Oc1ccc(/C=C/c2cc(O)cc(O)c2)cc1,inactive,–
CCCCCCCO,inactive,–
C=CC(=O)OCC(C)OCC(C)OCC(C)OC(=O)C=C (stereo not drawn),inactive,–

# Read-out: Human Leukocyte Antigen - DR isotype (HLADR), HLA-DRA (gene 3122)
# Assay: BSK_BE3C_HLADR: BioMAP Diversity Plus: BE3C Assay for Human Leukocyte Antigen - DR isotype (HLADR) Biomarker Activity (AID 2283032)
# Conditions: primary human bronchial epithelial cells; actives raise or lower the signal
# In short: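 Primary human bronchial epithelial cells (BE3C); 24 h chemical exposure; HLA-DR by ELISA; bidirectional curve fit vs DMSO baseline.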
Structure (SMILES),outcome,AC50
COc1ccc(C(=O)c2ccccc2)c(O)c1,inactive,–
CC(C)CCCCCOC(=O)CS,inactive,–
Nc1ccc(C(=O)O)cc1,inactive,–
CC(Cl)COP(=O)(OCC(C)Cl)OCC(C)Cl (stereo not drawn),inactive,–
CCc1cccc(C)c1N(C(=O)CS(=O)(=O)O)C(C)COC (stereo not drawn),inactive,–
CCCCCCCCC(CO)CCCCCC (stereo not drawn),inactive,–
CC1=CC=C(C(C)C)CC1,inactive,–
C=CC(=O)OCCCCCCCC(C)C,inactive,–
Fc1ccc(Br)cc1,inactive,–
CCCCCCCCCCCC(C)=O,inactive,–
C=CC(=O)NCOCCCC,inactive,–
CC(C)[N+](C)(CCOC(=O)C1c2ccccc2Oc2ccccc21)C(C)C,inactive,–
Oc1c(Cl)cc(Cl)c(Cl)c1Cl,–,6.25 µM (active)
C=C(C)C(=O)OCCCCCCCCCCCC,inactive,–
Clc1cc(Cl)c(Cl)c(Cl)c1Cl,inactive,–
CCOC(=O)/C=C\C(=O)OCC,inactive,–
CC(C)C(=O)OCCc1ccccc1,inactive,–
CCOC(=O)C1=NN(c2ccc(Cl)cc2Cl)C(C)(C(=O)OCC)C1 (stereo not drawn),inactive,–
C=CCCCCCCCCC=O,inactive,–
Nc1nc(N)nc(-c2ccccc2)n1,inactive,–
c1ccc(Nc2cccc3ccccc23)cc1,–,28 µM (active) and 30.7 µM (active)
CCCCCCOC(=O)CCCCC(=O)OCCCCCC,inactive,–
COC(OC)(C(=O)c1ccccc1)c1ccccc1,inactive,–
Cc1c(O)cccc1O,inactive,–
CC/C=C\C/C=C\C/C=C\CCCCCCCC(=O)OC,–,13.4 µM (active)
CC(c1cc(C(C)(C)C)cc(C(C)(C)C)c1O)c1cc(C(C)(C)C)cc(C(C)(C)C)c1O,inactive,–
O=C(Oc1ccccc1)c1ccccc1C(=O)Oc1ccccc1,inactive,–
Oc1ccc(/C=C/c2cc(O)cc(O)c2)cc1,–,20 µM (active)
C=CC(=O)OCC(C)OCC(C)OCC(C)OC(=O)C=C (stereo not drawn),–,13.6 µM (active)

# Read-out: Vascular cell adhesion molecule 1 (VCAM1), VCAM1 (gene 7412)
# Assay: BSK_4H_VCAM1: BioMAP Diversity Plus: 4H Assay for Vascular cell adhesion molecule 1 (VCAM1) Biomarker Activity (AID 2283033);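 on outcome: cell-surface VCAM-1 protein measured by ELISA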
# Conditions: primary human endothelial cells (HUVEC); actives raise or lower the signal
# In short: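 HUVEC, 24 h post-dose; VCAM-1 by ELISA. Bidirectional curve fit vs DMSO baseline. Parallel SRB total-protein stain (0.1% SRB after 10% TCA fixation, 560 nm) for cytotoxicity.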
Structure (SMILES),AC50,outcome
COc1ccc(C(=O)c2ccccc2)c(O)c1,29.1 µM (active),–
CC(C)CCCCCOC(=O)CS,–,inactive
Nc1ccc(C(=O)O)cc1,–,inactive
CC(Cl)COP(=O)(OCC(C)Cl)OCC(C)Cl (stereo not drawn),–,inactive
CCc1cccc(C)c1N(C(=O)CS(=O)(=O)O)C(C)COC (stereo not drawn),–,inactive
CCCCCCCCC(CO)CCCCCC (stereo not drawn),–,inactive
CC1=CC=C(C(C)C)CC1,–,inactive
C=CC(=O)OCCCCCCCC(C)C,15.7 µM (active),–
Fc1ccc(Br)cc1,–,inactive
CCCCCCCCCCCC(C)=O,29.6 µM (active),–
C=CC(=O)NCOCCCC,–,inactive
CC(C)[N+](C)(CCOC(=O)C1c2ccccc2Oc2ccccc21)C(C)C,–,inactive
Oc1c(Cl)cc(Cl)c(Cl)c1Cl,20 µM (active),–
C=C(C)C(=O)OCCCCCCCCCCCC,–,inactive
Clc1cc(Cl)c(Cl)c(Cl)c1Cl,20 µM (active),–
CCOC(=O)/C=C\C(=O)OCC,–,inactive
CC(C)C(=O)OCCc1ccccc1,–,inactive
CCOC(=O)C1=NN(c2ccc(Cl)cc2Cl)C(C)(C(=O)OCC)C1 (stereo not drawn),–,inactive
C=CCCCCCCCCC=O,–,inactive
Nc1nc(N)nc(-c2ccccc2)n1,–,inactive
c1ccc(Nc2cccc3ccccc23)cc1,31.4 µM (active) and 28.8 µM (active),–
CCCCCCOC(=O)CCCCC(=O)OCCCCCC,–,inactive
COC(OC)(C(=O)c1ccccc1)c1ccccc1,–,inactive
Cc1c(O)cccc1O,–,inactive
CC/C=C\C/C=C\C/C=C\CCCCCCCC(=O)OC,29 µM (active),–
CC(c1cc(C(C)(C)C)cc(C(C)(C)C)c1O)c1cc(C(C)(C)C)cc(C(C)(C)C)c1O,–,inactive
O=C(Oc1ccccc1)c1ccccc1C(=O)Oc1ccccc1,–,inactive
Oc1ccc(/C=C/c2cc(O)cc(O)c2)cc1,–,inactive
CCCCCCCO,–,inactive
C=CC(=O)OCC(C)OCC(C)OCC(C)OC(=O)C=C (stereo not drawn),10.1 µM (active),–
